# Measurements taken from PMC4336329 (PLoS ONE, 2015).
# In all, about 310,000 compounds went through this assay and about 2,200 (0.71%) showed an effect of 50% or more. Effects have a minus sign here. For the sample, strong results were picked, then their nearest neighbours and some compounds at random.
# Target: human ether-à-go-go-related gene (hERG) potassium channel (human, UniProt Q12809)
# Assay: primary screen, population patch clamp on CHO cells stably expressing hERG; higher = less effect of the substance
# Sequence of human ether-à-go-go-related gene (hERG) potassium channel (Q12809 whole entry, looked up): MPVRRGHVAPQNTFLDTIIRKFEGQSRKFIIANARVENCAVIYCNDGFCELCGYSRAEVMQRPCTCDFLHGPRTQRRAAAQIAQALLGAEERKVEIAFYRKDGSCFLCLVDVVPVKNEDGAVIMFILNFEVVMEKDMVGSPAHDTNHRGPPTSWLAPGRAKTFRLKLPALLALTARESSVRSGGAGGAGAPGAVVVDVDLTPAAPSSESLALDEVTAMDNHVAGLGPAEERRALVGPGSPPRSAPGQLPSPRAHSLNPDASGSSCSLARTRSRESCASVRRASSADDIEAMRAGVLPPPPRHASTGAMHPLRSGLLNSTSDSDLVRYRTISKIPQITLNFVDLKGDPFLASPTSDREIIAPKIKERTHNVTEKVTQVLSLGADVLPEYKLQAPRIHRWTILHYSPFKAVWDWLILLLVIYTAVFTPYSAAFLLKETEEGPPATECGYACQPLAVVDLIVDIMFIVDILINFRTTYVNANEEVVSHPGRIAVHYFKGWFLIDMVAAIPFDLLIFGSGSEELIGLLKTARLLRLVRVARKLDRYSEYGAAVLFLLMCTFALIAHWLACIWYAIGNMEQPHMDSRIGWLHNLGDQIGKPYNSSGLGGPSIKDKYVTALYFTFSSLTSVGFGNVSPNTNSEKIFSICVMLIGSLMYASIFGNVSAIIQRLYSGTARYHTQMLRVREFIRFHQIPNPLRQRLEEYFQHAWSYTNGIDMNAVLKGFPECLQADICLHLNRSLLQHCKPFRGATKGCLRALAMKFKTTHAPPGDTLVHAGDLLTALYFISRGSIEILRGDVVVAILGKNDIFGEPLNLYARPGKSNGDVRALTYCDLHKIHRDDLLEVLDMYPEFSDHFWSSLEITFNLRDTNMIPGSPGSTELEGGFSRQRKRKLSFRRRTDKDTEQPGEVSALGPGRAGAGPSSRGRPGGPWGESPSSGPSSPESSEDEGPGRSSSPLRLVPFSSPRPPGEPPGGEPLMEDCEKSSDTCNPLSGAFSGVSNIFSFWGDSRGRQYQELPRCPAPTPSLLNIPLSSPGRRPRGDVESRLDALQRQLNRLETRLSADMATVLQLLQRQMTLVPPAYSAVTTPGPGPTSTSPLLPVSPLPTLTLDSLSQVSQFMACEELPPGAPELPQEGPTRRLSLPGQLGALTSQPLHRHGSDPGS
row,Structure (SMILES),"hERG current change (%, negative = inhibition) at 1uM [%]"
1,Cc1ccc(S(=O)(=O)N2CCN(CC(=O)NC3CCCc4ccccc43)CC2)cc1C.O=C(O)C(=O)O (stereo not drawn),1.77
2,Cc1ccc(Cn2c(C3CCCN3c3nc(C)cs3)nc3cc(C(F)(F)F)ccc32)cc1 (stereo not drawn),8.04
3,CCN1CCN(c2ncnc3sc(C)c(-c4ccccc4)c23)CC1,-25.9
4,CC(C)OC(=O)COc1cc(O)c2c(=O)cc(-c3ccccc3)oc2c1,10.8
5,CN(C)C=NC(=O)/C(C#N)=C1\CCc2ccccc2N1,0.195
6,COc1ccc(C(=O)NC2CC2)cc1OC1CCN(Cc2ccccc2)CC1,-82.9
7,CC(C(=O)NC(N)=O)N1C(=O)NC(c2ccccc2)(c2ccccc2)C1=O (stereo not drawn),-0.156
8,Nc1nc(CN2CCN(Cc3ccccc3)CC2)nc(Nc2ccccc2)n1,-56.3
9,CCN1CCN(CCc2nc3cc(NC(=O)COc4ccccc4)ccc3n2C)CC1,0.262
10,COc1ccc(NC(=O)CSc2nnc(-c3ccoc3C)n2CCc2ccccc2)cc1,1.36
11,CCOc1ccccc1Nc1nc(N)nc(CN(C)C2CCCCC2)n1,-54.3
12,CCOC(=O)N1CCN(c2ccnc3cc(Cl)ccc23)CC1,-36.7
13,c1ccc2c(N3CCCC3)nc(-c3ccncc3)nc2c1,1.09
14,CC1(C)CC(=O)C(C(c2cccnc2)C2C(=O)CC(C)(C)CC2=O)C(=O)C1,2.02
15,CCc1ccc2oc(C(=O)N3CCN(c4ccc(OC)cc4)CC3)cc(=O)c2c1,1.45
16,CCCCn1nnc(NC(=O)C(c2ccccc2)c2ccccc2)n1,11.2
17,O=C(/C=C/c1ccccc1O)c1ccc(Cl)cc1,9.95
18,CCc1ccc(CN(C)CCc2ccccn2)cc1,-34.7
19,CCN1CCN(CCNC(=O)Nc2ccc([N+](=O)[O-])cc2)CC1,13.2
20,CCOc1ccc(-c2c(C)n(-c3ccc(OCC)cc3)c3[n+]2CCCCC3)cc1.[O-][Cl+3]([O-])([O-])[O-],-50.8
21,Cc1ccc(S(=O)(=O)c2cc3c(=O)n4ccccc4nc3n(CCCN3CCOCC3)c2=N)cc1C,2.37

row,Structure (SMILES),"hERG current change (%, negative = inhibition) at 1uM [%]"
1,COc1ccccc1-n1c(-c2ccccc2)c[n+]2c1CCc1ccccc1-2.[Br-],-34.7
2,CC(=O)c1ccccc1NS(C)(=O)=O,9.61
3,CSc1nnc(-c2ccc(O)cc2)n1C,-1.62
4,Cc1ccc2cc(CN(CCN(C)C)C(=O)Nc3ccc(Cl)cc3)c(=O)[nH]c2c1,-20.7
5,Cc1ccc(CN2C(=O)C3CCCN3c3ncccc32)cc1 (stereo not drawn),12.7
6,COc1ccc(CCNC(=O)CN(C2CCCCC2)S(C)(=O)=O)cc1,4.21
7,COc1cccc(CNC(=O)CCC2CCCN(c3cc(C)nc(N)n3)C2)c1 (stereo not drawn),-18.3
8,COc1cc(/C=C/C(=O)OCC(=O)N2CCCc3ccccc32)ccc1OCC#N,14.6
9,CCOC(=O)CSc1nc2c(c(=O)[nH]c(=O)n2C)n1C/C=C(/C)Cl,-7.88
10,O=C(NCC(=O)N1CCN(C/C=C/c2ccccc2)CC1)c1ccc(OC(F)F)cc1,-50.4
11,O=C(OCc1ccc([N+](=O)[O-])cc1)c1cc(S(=O)(=O)N2CCCCC2)ccc1N1CCOCC1,-77.9
12,C=CCOc1ccccc1/C=N/NC(=O)Cc1ccccc1,14.3
13,CN(CC1CCN(CCc2cccc(C(F)(F)F)c2)CC1)C(=O)c1ccc(F)cc1,-60
14,O=C(NCC1(N2CCCCC2)CCCCC1)C1CC(=O)N(c2ccc3c(c2)OCCO3)C1 (stereo not drawn),14.3
15,CCCCCCN1C=CC=C/C1=C\C=C(C#N)C#N,-69.9
16,CCOC(=O)C1(CCOc2ccccc2)CCN(Cc2ccc(O)cc2)CC1,-84.8
17,C=CCc1cccc2cc(C(=O)Nc3ccc(F)cc3)c(=O)oc12,6.28
18,Cc1ccc(S(=O)(=O)N2CCN(C(=O)c3cccs3)CC2)cc1C,2.03
19,COc1ccccc1NC(CC(=O)c1ccccc1)C(=O)OCC(=O)c1ccc(F)cc1 (stereo not drawn),-11.1
20,O=C(CN1C(=O)c2cccc3cccc(c23)C1=O)NCCCO,9.32
21,CCOC(=O)C(C)n1cnc2c1c(=O)[nH]c(=O)n2C (stereo not drawn),8.76

row,Structure (SMILES),"hERG current change (%, negative = inhibition) at 1uM [%]"
1,CCc1ccc(NC(=O)c2cnc3scc(C)n3c2=O)cc1,4.58
2,CC1C(=O)NC(=O)C1c1ccccc1 (stereo not drawn),13.3
3,CCOC(=O)C1=C(C)OC(N)=C(C#N)C1c1ccc(C)o1 (stereo not drawn),7.95
4,OCCC1CN(Cc2cccn2-c2ccccn2)CCN1C1CCCC1 (stereo not drawn),3.68
5,C=CCn1c(SCC(=O)NNC(=O)Nc2ccc(C)cc2)nnc1-c1ccccc1,1.92
6,O=C(Cn1c(C(=O)N2CCN(C3CCCCC3)CC2)cc2sccc21)c1ccccc1,-47.5
7,CN(C)C(=S)Nc1ccc(Br)cc1Cl,7.39
8,CC(=O)NCCC(=O)Nc1nc2ccc(Oc3ccccc3)cc2s1,2.19
9,CCCCn1c(=N)n(CC(O)COc2cccc(C)c2)c2ccccc21.Cl (stereo not drawn),-59.8
10,CCOc1ccc(NC(=O)CN(C)C(=O)c2ccc(COc3ccccc3)cc2)cc1OCC,4.94
11,C=CCn1c(SCC(=O)C(C)(C)C)nnc1-c1cccs1,-9.56
12,Cc1cccn2c(=O)c3cc(C(=O)NCc4ccc(F)cc4)c(=N)n(CC4CCCO4)c3nc12 (stereo not drawn),-81.8
13,O=S(=O)(c1cccs1)N1CN(C2CCCCC2)c2nc3ccccc3nc21,0.376
14,Cc1cccc2nc(-c3ccco3)c(Nc3ccc4c(c3)OCO4)n12,5.48
15,Cc1ccccc1CN1C2=NCCN2c2ccccc21.Cl,-13.7
16,COc1cccc(CNC(=O)CCC2CCCN(c3cc(C)nc(N(C)C)n3)C2)c1 (stereo not drawn),-27.7
17,O=C(NN=C1C2CC3CC(C2)CC1C3)c1ccncc1,-0.112
18,COc1ccc(Nc2ncnc3ccccc23)c(OC)c1.Cl,-0.118
19,Cc1nc(N2CCN(C(=O)CCC(=O)O)CC2)c2c(C)c(C)sc2n1,-4.32
20,C=CCNC(=O)/C(=C\c1ccc(OC)cc1)NC(=O)c1ccc([N+](=O)[O-])cc1,-64.7
21,O=C(CCN1CCN(C/C=C/c2ccccc2)CC1)Nc1ccccc1,-79

row,Structure (SMILES),"hERG current change (%, negative = inhibition) at 1uM [%]"
1,Cc1ccc(Nc2nc(N)nc(CN3CCN(C)CC3)n2)cc1,4.62
2,O=C(O)c1cccc(N/N=C(\N=Nc2ccccc2)c2ccccc2)c1,16.7
3,Cc1ccc(-n2ncc3c2CCCC3NC(=O)c2csnn2)cc1C (stereo not drawn),2.61
4,Br.O=C(CN1C2=NCCCN2c2ccccc21)c1cccc(Br)c1,-28.6
5,NS(=O)(=O)c1ccc(CCNc2nc(CN3CCOCC3)nc3sc4c(c23)CCC4)cc1,3.28
6,Cc1c(=O)n(OCc2ccccc2)c2ccccc2[n+]1[O-],9.46
7,N=c1c2c(-c3ccccc3)c(-c3ccccc3)n(Cc3ccco3)c2ncn1CCCN1CCOCC1,-91.3
8,O=S(=O)(c1ccccc1)N1CCC(O)(CN2CCN(c3ccccc3)CC2)CC1,14.8
9,COC(C(=O)Nc1ccc(S(=O)(=O)Nc2ccc(F)cc2)cc1)c1ccccc1 (stereo not drawn),7.53
10,Cc1ccc(Nc2nc(N)nc(CN3CCN(c4ccccc4)CC3)n2)cc1Cl,-10.8
11,CC1CN(CC(=O)NCc2ccccc2)CC(C)O1 (stereo not drawn),19.2
12,CCOc1ccccc1N1CCN(c2nc3ccccc3nc2C(C#N)C(=O)OC(C)C)CC1 (stereo not drawn),12.5
13,COC(=O)COC(=O)c1ccc(O)cc1,-12.9
14,CN1C(C(=O)NCc2ccc(OC(F)(F)F)cc2)CC2Cn3c(nc4cc5ccccc5cc43)C21 (stereo not drawn),-14.7
15,O=C(Nc1ccccc1N1CCOCC1)c1cccc([N+](=O)[O-])c1,2.37
16,CC(C)(C)c1ccc(OCCCC(=O)N2CCOCC2)cc1,-2.13
17,CCC(CC)C(=O)c1c[nH]c(C(=O)NCc2ccncc2)c1,10
18,N=c1c2c(-c3ccccc3)c(-c3ccccc3)n(Cc3ccco3)c2ncn1CCCn1ccnc1,-63.6
19,COc1ccc(COc2ccc(S(=O)(=O)N3CCCC3)cc2C(N)=O)cc1F,17.7
20,O=C(Nc1ccccc1N1CCCCC1)c1cc(S(=O)(=O)N2CCOCC2)ccc1Cl,7.72
21,Fc1ccc(N2CCN(Cc3cn[nH]c3-c3ccccc3)CC2)cc1,-27
